Records with an inconclusive call do not appear. The source made the active and inactive calls. Calls come from the whole dose curve; as a rule, active = well fitted curve in the direction sought with a large enough effect in the repeat runs; inconclusive = weak or mixed curves; inactive = no such curve, though single readings can be large; an effect the other way counts as inactive or inconclusive.
Legend:
[1] = qHTS RealTime-Glo MT Cell Viability Assay in HepG2 cells - 24 hour (AID 1224867); note: nearly all actives have a fitted effect of over 50% in size
Method in brief: (§1)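 HepG2 suspension premixed with RealTime-Glo reagents is plated at 600 cells per well and left 5 h at 37 C/5% CO2. Compounds in DMSO then go in, and bioluminescence reflecting viable cell number is recorded over 40 h.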

[2] = qHTS RealTime-Glo MT Cell Viability Assay in HEK293 cells - 32 hour (AID 1224868); note: top concentration of the series differs between compounds; nearly all actives have a fitted effect of over 50% in size
Method in brief: (§2)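 Reads taken at 0, 8, 16, 24, 32 and 40 h from the same wells. HEK293 cells (600/well) carried RealTime-Glo reagents from seeding, with compound added after a 5 h settle at 37 C.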

[3] = A CellTox Green Cytotoxicity Assay to monitor cytotoxicity in HEK293 cells - 0 hour (AID 1224869); note: nearly all actives have a fitted effect of over 50% in size
Method in brief: (§3)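 Fluorescence intensity, read at 0, 8, 16, 24, 32 and 40 h of compound treatment, reflected dye binding to DNA of dead HEK293 cells; compounds (23 nL, DMSO) were added 5 h after plating cells with reagent.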

[4] = qHTS RealTime-Glo MT Cell Viability Assay in HepG2 cells - 40 hour (AID 1224870); note: nearly all actives have a fitted effect of over 50% in size
Method in brief: (§4)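 HepG2 cells (600/well) mixed with RealTime-Glo MT reagent, settled 5 h at 37 C/5% CO2 before compound addition. Nonlytic NanoLuc luminescence from viable-cell prosubstrate reduction read repeatedly during 40 h treatment at 37 C.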

[5] = A CellTox Green Cytotoxicity Assay to monitor cytotoxicity in HEK293 cells - 40 hour (AID 1224871); note: nearly all actives have a fitted effect of over 45% in size
Method in brief: as §3

[6] = qHTS RealTime-Glo MT Cell Viability Assay in HEK293 cells - 16 hour (AID 1224872)
Method in brief: as §2

[7] = qHTS RealTime-Glo MT Cell Viability Assay in HepG2 cells - 8 hour (AID 1224873); note: nearly all actives have a fitted effect of over 55% in size
Method in brief: as §4

[8] = qHTS RealTime-Glo MT Cell Viability Assay in HEK293 cells - 40 hour (AID 1224874); details: RealTime-Glo luminescence, active compounds read low; note: nearly all actives have a fitted effect of over 50% in size
Method in brief: (§5)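 Viable HEK293 cells reduce a cell-permeant prosubstrate; the product diffuses out and is consumed by NanoLuc in the medium to give light. Compounds went in after a 5 h incubation and plates were read over the treatment course.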

[9] = A CellTox Green Cytotoxicity Assay to monitor cytotoxicity in HEK293 cells - 24 hour (AID 1224875); note: series mostly up to about 77 µM; nearly all actives have a fitted effect of over 45% in size
Method in brief: as §3

[10] = A CellTox Green Cytotoxicity Assay to monitor cytotoxicity in HepG2 cells - 16 hour (AID 1224876); note: nearly all actives have a fitted effect of over 45% in size
Method in brief: (§6)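 Using 1536-well format, dye-containing HepG2 suspension was seeded, allowed 5 h at 37 C/5% CO2, dosed by pintool with compounds, positive and negative controls, and imaged for fluorescence across 40 h.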

[11] = qHTS RealTime-Glo MT Cell Viability Assay in HepG2 cells - 32 hour (AID 1224877); note: nearly all actives have a fitted effect of over 55% in size
Method in brief: as §1

[12] = A CellTox Green Cytotoxicity Assay to monitor cytotoxicity in HepG2 cells - 24 hour (AID 1224878); note: nearly all actives have a fitted effect of over 45% in size
Method in brief: as §6

[13] = A CellTox Green Cytotoxicity Assay to monitor cytotoxicity in HepG2 cells - 40 hour (AID 1224879); note: nearly all actives have a fitted effect of over 40% in size
Method in brief: as §6

[14] = qHTS RealTime-Glo MT Cell Viability Assay in HEK293 cells - 0 hour (AID 1224880)
Method in brief: as §5

[15] = A CellTox Green Cytotoxicity Assay to monitor cytotoxicity in HEK293 cells - 32 hour (AID 1224881); note: nearly all actives have a fitted effect of over 40% in size
Method in brief: as §3

[16] = A CellTox Green Cytotoxicity Assay to monitor cytotoxicity in HepG2 cells - 0 hour (AID 1224882); note: nearly all actives have a fitted effect of over 35% in size
Method in brief: as §6

[17] = A CellTox Green Cytotoxicity Assay to monitor cytotoxicity in HepG2 cells - 32 hour (AID 1224883); note: nearly all actives have a fitted effect of over 50% in size
Method in brief: as §6

[18] = A CellTox Green Cytotoxicity Assay to monitor cytotoxicity in HEK293 cells - 8 hour (AID 1224884); note: nearly all actives have a fitted effect of over 35% in size
Method in brief: as §3

[19] = qHTS RealTime-Glo MT Cell Viability Assay in HepG2 cells - 16 hour (AID 1224885); note: nearly all actives have a fitted effect of over 50% in size
Method in brief: as §1

[20] = qHTS RealTime-Glo MT Cell Viability Assay in HEK293 cells - 24 hour (AID 1224886)
Method in brief: as §2
% is set by controls: 0 for no effect and ±100 for the full control effect.

C=C(C)C(=O)OCCCC
inactive: outcome [1] | outcome [2] | outcome [3] | outcome [4] | Potency [5] | outcome [6] | outcome [7] | max response [8] 11.4% | Potency [9] | Potency [10] | outcome [11] | Potency [12] | Potency [13] | Potency [14] | Potency [15] | Potency [16] | Potency [17] | Potency [18] | outcome [19] | outcome [20]

CCCCCCCCS(=O)(=O)O
inactive: outcome [1] | outcome [2] | outcome [3] | outcome [4] | Potency [5] | outcome [6] | outcome [7] | max response [8] -0.584% | Potency [9] | Potency [10] | outcome [11] | Potency [12] | Potency [13] | Potency [14] | Potency [15] | Potency [16] | Potency [17] | Potency [18] | outcome [19] | outcome [20]

N#Cc1ccccc1C#N
inactive: outcome [1] | outcome [2] | outcome [3] | outcome [4] | Potency [5] | outcome [6] | outcome [7] | max response [8] 4.47% | Potency [9] | Potency [10] | outcome [11] | Potency [12] | Potency [13] | Potency [14] | Potency [15] | Potency [16] | Potency [17] | Potency [18] | outcome [19] | outcome [20]

CC(C)(C)OC(=O)c1ccccc1C(=O)O
inactive: outcome [1] | outcome [2] | outcome [3] | outcome [4] | Potency [5] | outcome [6] | outcome [7] | max response [8] 0.795% | Potency [9] | Potency [10] | outcome [11] | Potency [12] | Potency [13] | Potency [14] | Potency [15] | Potency [16] | Potency [17] | Potency [18] | outcome [19] | outcome [20]

Cc1ccc2cccnc2c1
inactive: outcome [1] | outcome [2] | outcome [3] | outcome [4] | Potency [5] | outcome [6] | outcome [7] | max response [8] 20.7% | Potency [9] | Potency [10] | outcome [11] | Potency [12] | Potency [13] | Potency [14] | Potency [16] | Potency [17] | Potency [18] | outcome [19] | outcome [20]

COc1cnc(NS(=O)(=O)c2ccc(N)cc2)nc1
inactive: outcome [1] | outcome [2] | outcome [3] | outcome [4] | Potency [5] | outcome [6] | outcome [7] | max response [8] 3.91% | Potency [9] | Potency [10] | outcome [11] | Potency [12] | Potency [13] | Potency [14] | Potency [16] | Potency [17] | Potency [18] | outcome [19] | outcome [20]

CCCCCCCCCCCCCCCCN(C)C
inactive: activity change, negative = cytotoxicity [1] -0.0663% [at 6.97 µM] | activity change, negative = cytotoxic [2] 5.99% [at 6.97 µM] | cytotoxicity [3] 1.73% [at 6.97 µM] | activity change, negative = cytotoxic [4] -1.15% [at 6.97 µM] | cytotoxicity increase [5] 4.91% [at 6.97 µM] | activity change, negative = cytotoxicity [6] 5.86% [at 6.97 µM] | viability change, negative = cytotoxic [7] 3.36% [at 6.97 µM] | max response [8] 4.91% | activity change [9] 2.54% [at 6.97 µM, active compounds read high] | cytotoxicity increase [10] 1.82% [at 6.97 µM] | activity change, negative = cytotoxic [11] -0.525% [at 6.97 µM] | cytotoxicity [12] 1.92% [at 6.97 µM] | cytotoxicity increase [13] 0.0455% [at 6.97 µM] | activity change, negative = cytotoxicity [14] 2.86% [at 6.97 µM] | cytotoxicity increase [15] 3.45% [at 6.97 µM] | cytotoxicity [16] 2.28% [at 6.97 µM] | cytotoxicity increase [17] 1.06% [at 6.97 µM] | cytotoxicity increase [18] -0.796% [at 6.97 µM] | activity change, negative = cytotoxic [19] 0.191% [at 6.97 µM] | activity change, negative = cytotoxicity [20] 5.99% [at 6.97 µM]

C[n+]1ccccc1/C=N/O
inactive: outcome [1] | outcome [2] | outcome [3] | outcome [4] | Potency [5] | outcome [6] | outcome [7] | max response [8] 0.0286% | Potency [9] | Potency [10] | outcome [11] | Potency [12] | Potency [13] | Potency [14] | Potency [16] | Potency [17] | Potency [18] | outcome [19] | outcome [20]

Cc1ccccc1C#N
inactive: outcome [1] | outcome [2] | outcome [3] | outcome [4] | Potency [5] | outcome [6] | outcome [7] | max response [8] 7.55% | Potency [9] | Potency [10] | outcome [11] | Potency [12] | Potency [13] | Potency [14] | Potency [16] | Potency [17] | Potency [18] | outcome [19] | outcome [20]

CC(CC(=O)Cl)CC(C)(C)C (stereo unspecified)
inactive: outcome [1] | outcome [2] | outcome [3] | outcome [4] | Potency [5] | outcome [6] | outcome [7] | max response [8] 4.64% | Potency [9] | Potency [10] | outcome [11] | Potency [12] | Potency [13] | Potency [14] | Potency [15] | Potency [16] | Potency [17] | outcome [19] | outcome [20]

CNC(=O)c1c(I)c(NC(C)=O)c(I)c(C(=O)O)c1I
inactive: outcome [1] | outcome [2] | outcome [3] | outcome [4] | Potency [5] | outcome [6] | outcome [7] | max response [8] 3.75% | Potency [9] | Potency [10] | outcome [11] | Potency [12] | Potency [13] | Potency [14] | Potency [15] | Potency [16] | Potency [17] | Potency [18] | outcome [19] | outcome [20]

C/C=C/C(=O)CCCC
inactive: outcome [1] | outcome [2] | outcome [3] | outcome [4] | Potency [5] | outcome [6] | outcome [7] | max response [8] 0.74% | Potency [9] | Potency [10] | outcome [11] | Potency [12] | Potency [13] | Potency [14] | Potency [15] | Potency [16] | Potency [17] | Potency [18] | outcome [19] | outcome [20]

O=P(O)(O)C(O)(Cc1cccnc1)P(=O)(O)O
inactive: outcome [1] | outcome [2] | outcome [3] | outcome [4] | Potency [5] | outcome [6] | outcome [7] | max response [8] -1.75% | Potency [9] | Potency [10] | outcome [11] | Potency [13] | Potency [14] | Potency [16] | Potency [17] | Potency [18] | outcome [19] | outcome [20]

C=CCCCCCCCCOC(C)=O
inactive: outcome [1] | outcome [2] | outcome [3] | outcome [4] | Potency [5] | outcome [6] | outcome [7] | max response [8] 0.238% | Potency [9] | Potency [10] | outcome [11] | Potency [13] | Potency [14] | Potency [16] | Potency [17] | Potency [18] | outcome [19] | outcome [20]

From PubChem BioAssay (Tox21)
